Measured values published in PubChem BioAssay (NCATS).
A number with no mark means an inactive call. Results filed as inconclusive are left out. A call without a number means that no potency is given here. Activity calls are given as the source filed them. Unless noted, calls follow the shape of the dose curve; as a rule, active = well fitted curve in the direction sought with a large enough effect; inconclusive = small, poorly fitted or top-dose-only effect, or another doubt; inactive = no such curve, though single readings can be large; an effect the other way counts as inactive or inconclusive.

How the values were obtained:
[1] = target: Flap endonuclease 1 (Homo sapiens) (UniProt P39748); assay: qHTS Validation Assay for the Inhibitors of Human Flap endonuclease 1 (FEN1) (AID 488816)
In short: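 qHTS format: compounds and 10 nM FEN1 incubated 15 min at room temperature before adding 50 nM substrate. Cleavage followed by reads at 0 and 15 min; normalized data fitted to a four-parameter Hill curve.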

[2] = target: M-phase phosphoprotein 8 (Homo sapiens) (UniProt Q99549); assay: qHTS Validation Assay for Inhibitors for MPP8 Chromodomain Interactions with Methylated Histone Tails (AID 488949);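 also: AlphaScreen signal from MPP8 chromodomain bound to biotinylated H3K9me3 peptide; top concentration of the series differs between compounds; nearly all actives have a fitted effect of over 55% in size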
In short: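 MPP8 (50 nM) was preincubated with biotinylated H3(1-18)K9me3 peptide (50 nM) in PBS pH 7.4, 0.01% Tween-20 for 30 min at room temperature, then with compounds for 30 min; binding was detected by AlphaScreen.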

[3] = target: Chromobox protein homolog 1 (Homo sapiens) (UniProt P83916); assay: qHTS Validation Assay for Inhibitors of HP1-beta Chromodomain Interactions with Methylated Histone Tails (AID 488953); also: nearly all actives have a fitted effect of over 50% in size; also: potency is read from the fitted curve at half-maximal effect
In short: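 AlphaScreen proximity signal from streptavidin donor and nickel chelate acceptor beads (final 10 ug/mL) after 30 min dark incubation. Compounds had 30 min at room temperature with preformed complex of 50 nM HP1-beta and 50 nM b-H3(1-18)K9me3 in PBS pH 7.4 with 0.01% Tween-20.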

[4] = target: Transient receptor potential cation channel subfamily V member 1 (Homo sapiens) (UniProt Q8NER1); assay: HTS Assay for Compounds that Act as Enhancers of the Vanilloid Receptor 1 (AID 488979)
In short: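 Calcium influx kinetics via Fluo-8 (480/520 nm) in TRPV1-expressing cells, 2000/well cultured overnight at 35.5C. Compound-alone read 3 min (agonist phase), followed by EC20 capsaicin challenge for 2 min (enhancer phase).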

[5] = target: Thyrotropin receptor (Homo sapiens) (UniProt P16473); assay: qHTS Assay for Antagonists of the Thyroid Stimulating Hormone Receptor (AID 488980); also: series mostly up to about 58 µM
In short: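 HEK293 cells transfected with human TSHR, suspended in HEPES-buffered HBSS with 70 uM RO 20-1724, were treated with compounds plus TSH at EC80 (4 nM final). cAMP was measured by competitive HTRF (cryptate anti-cAMP antibody, cAMP-d2 acceptor).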

[6] = target: ATP-dependent 6-phosphofructokinase (Trypanosoma brucei brucei) (UniProt O15648); assay: qHTS Assay to Find Inhibitors of T. brucei phosphofructokinase: hit validation (AID 492961);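 also: luminescence reports ADP formed as PFK phosphorylates fructose-6-phosphate with ATP; series mostly up to about 51 µM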
In short: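 ADP-Glo luminescence read-out of ADP formed by 1.25 nM PFK from 0.1 mM ATP and 0.5 mM F6P (TEA pH 8.0, 45 min, RT). Compounds titrated; activity normalized to no-enzyme and full-enzyme controls.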

[7] = Quantitative high throughput screen for delayed death inhibitors of the malarial parasite plastid, 96 hour incubation (AID 488745); also: nearly all actives have a fitted effect of over 70% in size; also: potency is read from the fitted curve at half-maximal effect
In short: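 Decreased firefly luciferase luminescence indicates inhibited growth of reporter-integrated P. falciparum after two generations (96 h, 37 C, 5% CO2). Infected erythrocytes at 0.1% parasitemia, 2% hematocrit, in Albumax-supplemented RPMI 1640.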

[8] = Validation screen for small molecules that induce genotoxicity in human embryonic kidney (HEK293T) cells expressing luciferase-tagged ELG1 (AID 493106); also: potency is read from the fitted curve at half-maximal effect
In short: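 ELG1-luciferase reporter readout (ONE-Glo, 30 min, room temperature) after 16 hr compound treatment at 37 °C of HEK293T cells at 2,000 per well. Rising luminescence flags genotoxic stress.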

[9] = target: D(1A) dopamine receptor (Homo sapiens) (UniProt P21728); assay: HTS Assay for Allosteric Agonists of the Human D1 Dopamine Receptor: Primary Screen for Potentiators (AID 488982)
In short: (§1)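 Calcium flux in an inducible, force-coupled HEK293 Trex D1 line (overnight at 30 C): agonist mode is the 180 s kinetic read after compound; potentiator mode is the following 180 s read after dopamine at EC20.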

[10] = target: Tumor susceptibility gene 101 protein (Homo sapiens) (UniProt Q99816); assay: qHTS Validation Assay for Iinhibitors of HIV-1 Budding by Blocking the Interaction of PTAP/TSG101 (AID 485342; calls by dose curve)
In short: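 Tsg101 binding domain (10 uM final) in pH 7.5 HEPES/NaCl/Tween 20/EDTA/TCEP buffer was mixed with pin-transferred compounds, then FITC-labeled PTAP peptide (50 nM final) was added; after 20 min at r.t., fluorescence polarization was read.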

[11] = target: Beta-2 adrenergic receptor (Homo sapiens) (UniProt P07550); assay: qHTS validation assay of beta-arrestin-biased ligands of beta2-adrenergic receptor (AID 485366)
In short: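 Screening used a titration range of up to 46 microM in a beta-arrestin recruitment Tango luciferase assay. Cells in 1% FBS medium were treated 18 hr at 37 degrees C, and luminescence was normalized to %Activity.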

[12] = target: Thioredoxin reductase 1, cytoplasmic (Rattus norvegicus) (UniProt O89049); assay: qHTS Assay for Substrates of Mammalian Selenoprotein Thioredoxin Reductase 1 (TrxR1) (AID 488772);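 also: series mostly up to about 57 µM; a drop in NADPH fluorescence below the no-compound background marks a TrxR1 substrate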
In short: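 In this dual-purpose format, potential substrates are identified from the first fluorescence read after selenite addition, not from the 8-minute delta. Rat enzyme is preincubated with NADPH and then with compound at ~22 deg C.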

[13] = target: Thioredoxin reductase 1, cytoplasmic (Rattus norvegicus) (UniProt O89049); assay: qHTS Assay for Inhibitors of Mammalian Selenoprotein Thioredoxin Reductase 1 (TrxR1) (AID 488773); conditions: Potency: inhibition; also: nearly all actives have a fitted effect of over 40% in size; also: potency is read from the fitted curve at half-maximal effect
In short: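 Inhibition is scored from the loss of NADPH fluorescence between first and last reads of an 8-min kinetic run. Selenite (400 uM) was the substrate, added after 15 min compound preincubation at room temperature.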

[14] = target: Methanococcus maripaludis chaperonin (MmCpn) (UniProt Q6LX38); assay: High-Throughput Screening for Modulators of Cytosolic Chaperonin Activity: MmCpn Primary Screen (AID 488978);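 also: 50 nM MmCpn enzyme hydrolysing 30 µM ATP at 37 °C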
In short: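 MmCpn (50 nM final) was preincubated with compound 5 min at RT, then 30 uM ATP (final) was added and the reaction ran 10 min at 37C. ADP produced was detected by Transcreener HTRF (ex 320 nm; em 590/665 nm).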

[15] = target: D(1A) dopamine receptor (Homo sapiens) (UniProt P21728); assay: HTS Assay for Allosteric Agonists of the Human D1 Dopamine Receptor: Primary Screen for Agonists (AID 488981)
In short: as §1

[16] = target: D(1A) dopamine receptor (Homo sapiens) (UniProt P21728); assay: HTS Assay for Allosteric Agonists of the Human D1 Dopamine Receptor: Primary Screen for Antagonists (AID 488983);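 also: calcium flux response to an EC80 dopamine challenge measured with no-wash dye; nearly all actives have a fitted effect of over 65% in size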
In short: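 Calcium-flux read-out in inducible HEK293 T-REx cells expressing D1, dye-loaded 30–90 min at room temperature. Kinetic reads: 180 s after compound (agonist phase), then 180 s after an EC80 dopamine challenge.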

[17] = target: ATPase family AAA domain-containing protein 5 (Homo sapiens) (UniProt Q96QE3); assay: Validation screen for small molecules that inhibit ELG1-dependent DNA repair in human embryonic kidney (HEK293T) cells expressing luciferase-tagged ELG1 (AID 493107); also: potency is read from the fitted curve at half-maximal effect; nearly all actives have a fitted effect of over 70% in size
In short: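 Luciferase read-out, ONE-Glo, 30 min at room temperature, follows 16 h co-exposure at 37 C of compound and the DNA-damaging agent 5-fluorouridine. Cells: HEK293T with ELG1-luciferase fusion, 2,000 per well, DMSO as vehicle.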

[18] = target: Thyrotropin-releasing hormone receptor (Homo sapiens) (UniProt P34981); assay: qHTS for Small Molecule Agonists and Allosteric Enhancers of Human TRH Receptor: Validation Screen for Agonists (AID 493127;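 active = calcium activation more than 3 SD above the typical response in the agonist read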;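 also: intracellular calcium rise by fluo-8 fluorescence before TRH EC20 addition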); conditions: TRH receptor agonist cell assay; at 2 µM; hits give high values
In short: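 Compound-evoked intracellular calcium release in fluo-8-loaded TRHR cells, read kinetically on FDSS (Ex 480/Em 530, 1 s/cycle) after 23 nL pintool transfer. Agonist phase preceded 10 nM TRH EC20 addition.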

[19] = target: ATP-dependent 6-phosphofructokinase (Trypanosoma brucei brucei) (UniProt O15648); assay: qHTS Validation Assay to Find Inhibitors of T. brucei phosphofructokinase (AID 485368)
In short: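 PFK-generated ADP was measured after 45 min at room temperature using ADP-Glo. The reaction contained 0.5 mM F6P and 0.1 mM ATP.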

Sequence of ATP-dependent 6-phosphofructokinase (Trypanosoma brucei brucei) (O15648 whole entry, looked up): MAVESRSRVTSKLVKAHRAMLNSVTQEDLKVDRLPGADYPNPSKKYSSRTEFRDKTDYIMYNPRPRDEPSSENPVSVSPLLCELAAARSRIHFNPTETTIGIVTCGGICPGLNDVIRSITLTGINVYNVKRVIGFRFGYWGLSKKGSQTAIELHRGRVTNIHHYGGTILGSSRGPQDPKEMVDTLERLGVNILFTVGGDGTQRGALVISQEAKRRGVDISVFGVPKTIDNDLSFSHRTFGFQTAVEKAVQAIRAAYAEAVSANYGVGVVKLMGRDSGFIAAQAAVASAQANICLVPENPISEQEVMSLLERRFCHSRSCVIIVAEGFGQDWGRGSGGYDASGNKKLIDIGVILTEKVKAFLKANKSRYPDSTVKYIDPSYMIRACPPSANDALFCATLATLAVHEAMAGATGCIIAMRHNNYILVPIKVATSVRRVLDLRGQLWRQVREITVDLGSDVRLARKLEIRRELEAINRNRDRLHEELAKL
Sequence of Thioredoxin reductase 1, cytoplasmic (Rattus norvegicus) (O89049 whole entry, looked up): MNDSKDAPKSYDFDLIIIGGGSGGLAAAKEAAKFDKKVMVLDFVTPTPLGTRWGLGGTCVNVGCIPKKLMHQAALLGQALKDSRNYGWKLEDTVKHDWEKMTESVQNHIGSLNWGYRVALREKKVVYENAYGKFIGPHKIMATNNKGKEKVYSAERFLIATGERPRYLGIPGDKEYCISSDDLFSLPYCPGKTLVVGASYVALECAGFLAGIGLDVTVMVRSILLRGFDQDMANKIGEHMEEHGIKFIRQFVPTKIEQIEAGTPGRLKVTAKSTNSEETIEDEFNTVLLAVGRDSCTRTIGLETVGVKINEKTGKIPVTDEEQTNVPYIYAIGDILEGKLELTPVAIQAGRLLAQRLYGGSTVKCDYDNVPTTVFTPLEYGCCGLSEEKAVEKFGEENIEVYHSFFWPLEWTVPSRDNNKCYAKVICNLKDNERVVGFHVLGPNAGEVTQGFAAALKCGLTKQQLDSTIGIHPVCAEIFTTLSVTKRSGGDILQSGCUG
Sequence of Chromobox protein homolog 1 (Homo sapiens) (P83916 whole entry, looked up): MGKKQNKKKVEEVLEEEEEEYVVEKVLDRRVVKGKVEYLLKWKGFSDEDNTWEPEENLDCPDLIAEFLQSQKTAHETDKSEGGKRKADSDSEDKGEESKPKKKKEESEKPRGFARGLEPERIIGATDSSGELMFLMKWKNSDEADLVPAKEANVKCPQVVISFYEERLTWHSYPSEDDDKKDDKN
Sequence of Thyrotropin receptor (Homo sapiens) (P16473 whole entry, looked up): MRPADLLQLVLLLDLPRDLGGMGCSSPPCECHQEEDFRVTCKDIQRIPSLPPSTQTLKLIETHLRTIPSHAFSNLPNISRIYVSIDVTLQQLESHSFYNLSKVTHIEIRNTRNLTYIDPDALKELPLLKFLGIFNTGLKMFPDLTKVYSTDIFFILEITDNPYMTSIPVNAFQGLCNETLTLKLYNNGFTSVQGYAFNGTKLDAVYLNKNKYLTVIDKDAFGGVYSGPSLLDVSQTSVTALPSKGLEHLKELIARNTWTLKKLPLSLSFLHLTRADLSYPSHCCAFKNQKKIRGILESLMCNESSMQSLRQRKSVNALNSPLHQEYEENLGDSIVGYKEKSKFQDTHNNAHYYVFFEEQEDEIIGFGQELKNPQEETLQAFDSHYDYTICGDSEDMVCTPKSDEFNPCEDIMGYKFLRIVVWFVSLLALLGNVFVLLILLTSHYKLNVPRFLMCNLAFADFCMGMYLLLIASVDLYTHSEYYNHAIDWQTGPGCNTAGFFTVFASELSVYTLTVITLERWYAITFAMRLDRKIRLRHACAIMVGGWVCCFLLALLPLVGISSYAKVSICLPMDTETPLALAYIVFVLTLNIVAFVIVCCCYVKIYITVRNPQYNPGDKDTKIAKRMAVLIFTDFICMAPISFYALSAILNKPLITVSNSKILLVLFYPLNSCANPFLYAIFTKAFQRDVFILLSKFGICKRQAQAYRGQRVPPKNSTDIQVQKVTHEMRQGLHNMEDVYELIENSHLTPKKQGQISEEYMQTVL
Sequence of Transient receptor potential cation channel subfamily V member 1 (Homo sapiens) (Q8NER1 whole entry, looked up): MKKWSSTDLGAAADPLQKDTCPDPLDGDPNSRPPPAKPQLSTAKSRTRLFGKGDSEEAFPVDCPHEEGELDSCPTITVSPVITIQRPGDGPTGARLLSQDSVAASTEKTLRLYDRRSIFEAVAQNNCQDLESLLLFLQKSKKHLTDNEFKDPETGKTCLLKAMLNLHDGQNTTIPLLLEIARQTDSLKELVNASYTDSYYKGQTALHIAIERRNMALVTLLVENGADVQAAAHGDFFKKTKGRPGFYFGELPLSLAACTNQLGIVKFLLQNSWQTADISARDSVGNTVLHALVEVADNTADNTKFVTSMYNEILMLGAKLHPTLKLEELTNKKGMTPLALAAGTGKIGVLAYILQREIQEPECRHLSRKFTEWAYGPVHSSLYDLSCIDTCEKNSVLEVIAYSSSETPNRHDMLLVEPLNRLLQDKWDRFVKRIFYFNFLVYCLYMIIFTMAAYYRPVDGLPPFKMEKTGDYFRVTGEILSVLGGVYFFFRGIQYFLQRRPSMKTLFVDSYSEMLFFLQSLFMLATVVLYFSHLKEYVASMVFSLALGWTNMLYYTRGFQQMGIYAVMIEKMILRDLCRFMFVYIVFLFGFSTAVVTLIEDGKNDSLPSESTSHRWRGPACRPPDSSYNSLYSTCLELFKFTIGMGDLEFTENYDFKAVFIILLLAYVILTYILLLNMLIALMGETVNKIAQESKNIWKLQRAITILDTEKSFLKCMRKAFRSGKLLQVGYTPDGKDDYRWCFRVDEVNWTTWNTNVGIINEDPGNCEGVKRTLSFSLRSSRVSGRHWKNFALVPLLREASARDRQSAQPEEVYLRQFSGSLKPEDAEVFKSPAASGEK
Sequence of M-phase phosphoprotein 8 (Homo sapiens) (Q99549 whole entry, looked up): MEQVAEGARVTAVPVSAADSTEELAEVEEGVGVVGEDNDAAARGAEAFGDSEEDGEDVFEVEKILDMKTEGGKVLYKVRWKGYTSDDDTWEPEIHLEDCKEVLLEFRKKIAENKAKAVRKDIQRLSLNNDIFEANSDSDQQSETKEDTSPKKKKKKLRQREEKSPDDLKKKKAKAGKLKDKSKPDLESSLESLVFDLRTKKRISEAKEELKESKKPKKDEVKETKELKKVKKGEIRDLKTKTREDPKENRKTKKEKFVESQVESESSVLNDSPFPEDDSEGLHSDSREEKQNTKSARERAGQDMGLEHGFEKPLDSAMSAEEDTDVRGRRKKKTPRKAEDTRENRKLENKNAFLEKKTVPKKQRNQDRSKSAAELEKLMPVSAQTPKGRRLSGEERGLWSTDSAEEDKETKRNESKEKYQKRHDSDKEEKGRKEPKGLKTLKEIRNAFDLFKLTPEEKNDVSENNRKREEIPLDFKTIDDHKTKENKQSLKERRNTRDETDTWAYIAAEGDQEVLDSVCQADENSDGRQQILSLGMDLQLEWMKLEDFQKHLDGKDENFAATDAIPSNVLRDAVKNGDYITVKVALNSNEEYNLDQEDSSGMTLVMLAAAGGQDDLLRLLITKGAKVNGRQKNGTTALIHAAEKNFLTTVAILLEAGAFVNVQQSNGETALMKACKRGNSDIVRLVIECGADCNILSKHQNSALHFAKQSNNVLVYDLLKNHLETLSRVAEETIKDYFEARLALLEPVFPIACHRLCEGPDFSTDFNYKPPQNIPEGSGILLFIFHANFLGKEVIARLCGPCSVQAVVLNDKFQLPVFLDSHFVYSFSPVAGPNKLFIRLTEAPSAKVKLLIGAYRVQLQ
Sequence of D(1A) dopamine receptor (Homo sapiens) (P21728 whole entry, looked up): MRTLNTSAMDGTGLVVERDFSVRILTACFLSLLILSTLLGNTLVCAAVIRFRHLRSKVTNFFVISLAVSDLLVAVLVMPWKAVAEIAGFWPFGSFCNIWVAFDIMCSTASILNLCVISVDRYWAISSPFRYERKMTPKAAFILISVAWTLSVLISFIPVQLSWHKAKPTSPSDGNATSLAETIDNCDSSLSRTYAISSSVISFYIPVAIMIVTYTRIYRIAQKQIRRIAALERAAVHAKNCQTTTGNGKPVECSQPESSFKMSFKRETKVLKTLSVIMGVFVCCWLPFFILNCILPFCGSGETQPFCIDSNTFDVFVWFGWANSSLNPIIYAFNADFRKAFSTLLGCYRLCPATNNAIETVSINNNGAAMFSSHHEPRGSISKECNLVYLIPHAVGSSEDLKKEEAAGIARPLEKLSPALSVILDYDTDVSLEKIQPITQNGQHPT
Sequence of Flap endonuclease 1 (Homo sapiens) (P39748 whole entry, looked up): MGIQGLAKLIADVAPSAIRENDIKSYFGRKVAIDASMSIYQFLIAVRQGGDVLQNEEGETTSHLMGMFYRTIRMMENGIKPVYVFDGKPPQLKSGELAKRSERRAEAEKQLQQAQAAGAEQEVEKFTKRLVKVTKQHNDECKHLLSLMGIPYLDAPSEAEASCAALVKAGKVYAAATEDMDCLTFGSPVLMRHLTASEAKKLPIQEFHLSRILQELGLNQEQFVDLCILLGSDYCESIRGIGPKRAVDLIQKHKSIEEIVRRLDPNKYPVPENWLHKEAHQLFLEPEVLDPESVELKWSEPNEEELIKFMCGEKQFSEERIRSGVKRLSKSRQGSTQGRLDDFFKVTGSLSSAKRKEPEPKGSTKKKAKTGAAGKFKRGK
Sequence of Thyrotropin-releasing hormone receptor (Homo sapiens) (P34981 whole entry, looked up): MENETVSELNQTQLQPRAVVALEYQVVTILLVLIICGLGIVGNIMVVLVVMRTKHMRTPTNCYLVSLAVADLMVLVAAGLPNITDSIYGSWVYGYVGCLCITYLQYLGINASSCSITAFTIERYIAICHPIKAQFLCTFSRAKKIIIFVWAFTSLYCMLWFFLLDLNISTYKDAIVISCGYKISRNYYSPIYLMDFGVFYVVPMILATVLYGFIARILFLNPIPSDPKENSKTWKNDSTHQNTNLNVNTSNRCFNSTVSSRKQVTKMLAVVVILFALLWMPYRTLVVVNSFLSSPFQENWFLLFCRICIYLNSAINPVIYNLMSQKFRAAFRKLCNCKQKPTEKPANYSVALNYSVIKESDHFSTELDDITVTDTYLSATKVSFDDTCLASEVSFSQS

Q: With CC(COc1ccccc1)N(CCCl)Cc1ccccc1 (centres undefined) as the compound, how does the Potency [1] read?
A: inactive

Q: What about the Potency [2] of the same compound?
A: inactive

Q: What about the Potency [3] of the same compound?
A: 0.0095 µM (active)

Q: With Clc1cccc(N2CCNCC2)c1 as the compound, how does the Potency [2] read?
A: inactive

Q: And the outcome [4]?
A: inactive

Q: And the outcome [5]?
A: inactive

Q: With NP(N)(=O)NC(=O)c1ccc(F)cc1 as the compound, how does the outcome [6] read?
A: inactive

Q: Which outcome [6] does the source give for CC(C)(N)Cc1ccc(Cl)cc1 here?
A: inactive

Q: Which results are given for CN(C)C(=O)C(CCN1CCC(O)(c2ccc(Cl)cc2)CC1)(c1ccccc1)c1ccccc1?
A: Potency [7]: 7.38 µM (active); Potency [8]: inactive

Q: With COc1cc2c(c(OC)c1OC)-c1ccc(OC)c(=O)cc1[C@@H](NC(C)=O)CC2 as the compound, how does the Potency [1] read?
A: inactive

Q: And the Potency [3]?
A: inactive

Q: And the Potency [8]?
A: 0.461 µM (active)

Q: For CC(C)C(=O)Nc1ccc([N+](=O)[O-])c(C(F)(F)F)c1, which Potency [2] is on record?
A: inactive

Q: And the Potency [3]?
A: inactive

Q: And the Potency [9]?
A: inactive

Q: What about the Potency [8] of the same compound?
A: inactive

Q: Which outcome [6] does the source give for NCCc1cc(O)c(O)cc1O here?
A: inactive

Q: With Oc1ccccc1-c1ccccc1 as the compound, how does the outcome [6] read?
A: inactive

Q: For CCC1C(=O)OCC1Cc1cncn1C (centres undefined), which Potency [1] is on record?
A: inactive

Q: What about the Potency [2] of the same compound?
A: inactive

Q: For O=c1[nH]cc(F)c(=O)[nH]1, which Potency [7] is on record?
A: 9.28 µM (active)

Q: And the Potency [1]?
A: inactive

Q: With c1ccc2c(c1)OCC(C1=NCCN1)O2 (centres undefined) as the compound, how does the outcome [10] read?
A: inactive

Q: What about the outcome [11] of the same compound?
A: inactive

Q: And the Potency [7]?
A: inactive

Q: What about the outcome [12] of the same compound?
A: inactive

Q: And the Potency [13]?
A: 7.52 µM (active)

Q: And the Potency [1]?
A: inactive

Q: And the Potency [2]?
A: inactive

Q: And the Potency [3]?
A: inactive

Q: What about the outcome [14] of the same compound?
A: inactive

Q: And the outcome [4]?
A: inactive

Q: What about the outcome [5] of the same compound?
A: inactive

Q: And the Potency [15]?
A: inactive

Q: What about the Potency [9] of the same compound?
A: inactive

Q: And the Potency [16]?
A: inactive

Q: And the Potency [8]?
A: inactive

Q: And the Potency [17]?
A: 14.6 µM (active)

Q: And the activation [18]?
A: 1.38%

Q: For CNCCC(Oc1ccc(C(F)(F)F)cc1)c1ccccc1 (centres undefined), which Potency [19] is on record?
A: inactive

Q: And the Potency [3]?
A: inactive

Q: Which results are given for CC[N+](CC)(CC)CC?
A: Potency [7]: 4.15 µM (active); Potency [1]: inactive; Potency [2]: inactive; outcome [4]: inactive; outcome [5]: inactive; outcome [6]: inactive

Q: Which Potency [1] does the source give for CCOC(=O)c1ncn2c1CN(C)C(=O)c1cc(F)ccc1-2 here?
A: inactive

Q: With C=C(C)[C@H]1Cc2c(ccc3c2O[C@@H]2COc4cc(OC)c(OC)cc4[C@@H]2C3=O)O1 as the compound, how does the outcome [10] read?
A: inactive

Q: And the outcome [11]?
A: inactive

Q: And the outcome [12]?
A: inactive

Q: And the Potency [13]?
A: inactive

Q: And the Potency [1]?
A: inactive

Q: And the Potency [2]?
A: inactive

Q: And the Potency [3]?
A: 35.5 µM (active)

Q: What about the outcome [14] of the same compound?
A: inactive

Q: And the outcome [4]?
A: inactive

Q: What about the outcome [5] of the same compound?
A: inactive

Q: What about the Potency [15] of the same compound?
A: inactive

Q: And the Potency [9]?
A: inactive

Q: What about the Potency [16] of the same compound?
A: inactive

Q: What about the Potency [8] of the same compound?
A: inactive

Q: What about the activation [18] of the same compound?
A: 1.25%

Q: Which Potency [7] does the source give for CCn1cc(C(=O)O)c(=O)c2ccc(C)nc21 here?
A: inactive

Q: And the Potency [2]?
A: inactive

Q: What about the outcome [4] of the same compound?
A: inactive

Q: And the outcome [5]?
A: inactive

Q: And the activation [18]?
A: 1.06%

Q: With CCCC1CCCCN1 (centres undefined) as the compound, how does the outcome [6] read?
A: inactive

Q: With CC12CC3CC(C)(C1)CC(N)(C3)C2 as the compound, how does the Potency [1] read?
A: inactive

Q: For CC[N+](C)(C)c1cccc(O)c1, which Potency [7] is on record?
A: 0.0059 µM (active)

Q: What does the source list for COc1ccc(Cc2nccc3cc(OC)c(OC)cc23)cc1OC?
A: Potency [7]: inactive; Potency [1]: inactive; Potency [2]: inactive; Potency [3]: 0.006 µM (active); outcome [4]: inactive; outcome [5]: inactive; activation [18]: -0.312%
